Records with an inconclusive call do not appear. Some compounds were tested as several samples or in several runs, with calls that do not always agree. Active and inactive are the calls of the source. The calls were made as follows: active = hit-call score of the fitted dose curve at least 0.9, where 1 is the maximum; inconclusive = response in the unintended direction; inactive = score below 0.9.

Sequence of Estrogen receptor (Homo sapiens) (P03372 whole entry, looked up): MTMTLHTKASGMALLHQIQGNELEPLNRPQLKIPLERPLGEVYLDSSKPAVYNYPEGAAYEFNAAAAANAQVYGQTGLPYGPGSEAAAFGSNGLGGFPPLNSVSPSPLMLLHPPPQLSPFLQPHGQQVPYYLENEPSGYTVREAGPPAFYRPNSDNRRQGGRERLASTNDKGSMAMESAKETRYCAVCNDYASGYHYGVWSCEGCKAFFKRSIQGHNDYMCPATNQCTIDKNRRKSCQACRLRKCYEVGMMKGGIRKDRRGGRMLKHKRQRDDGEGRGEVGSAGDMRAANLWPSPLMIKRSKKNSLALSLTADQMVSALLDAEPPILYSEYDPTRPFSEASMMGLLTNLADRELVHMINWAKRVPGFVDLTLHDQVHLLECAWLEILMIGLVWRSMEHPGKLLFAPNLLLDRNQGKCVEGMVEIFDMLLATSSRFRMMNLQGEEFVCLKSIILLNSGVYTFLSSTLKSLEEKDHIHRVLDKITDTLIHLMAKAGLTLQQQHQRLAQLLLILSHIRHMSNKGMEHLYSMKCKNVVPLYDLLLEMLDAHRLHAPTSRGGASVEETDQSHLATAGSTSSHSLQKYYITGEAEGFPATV
Sequence of Bile acid receptor (Homo sapiens) (Q96RI1 whole entry, looked up, the tested form may be a part): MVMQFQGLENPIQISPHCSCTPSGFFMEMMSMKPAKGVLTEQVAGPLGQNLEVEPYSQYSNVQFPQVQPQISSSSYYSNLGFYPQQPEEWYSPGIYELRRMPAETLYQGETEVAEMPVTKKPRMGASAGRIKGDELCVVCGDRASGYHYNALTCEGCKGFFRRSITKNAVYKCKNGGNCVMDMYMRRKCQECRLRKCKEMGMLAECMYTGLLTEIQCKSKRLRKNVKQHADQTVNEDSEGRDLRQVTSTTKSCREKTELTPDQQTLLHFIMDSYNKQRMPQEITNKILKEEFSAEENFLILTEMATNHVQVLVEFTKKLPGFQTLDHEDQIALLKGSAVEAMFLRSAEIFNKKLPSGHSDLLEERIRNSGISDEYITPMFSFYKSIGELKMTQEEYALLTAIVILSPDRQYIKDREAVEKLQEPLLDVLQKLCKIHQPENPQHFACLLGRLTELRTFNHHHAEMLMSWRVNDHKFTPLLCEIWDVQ

One assay has as its target Estrogen receptor (Homo sapiens) (UniProt P03372). In words: OT_ERa_GFPERaERE_0120: Odyssey Thera (OT) 2-hour HeLa Transcription Induction Assay for Estrogen Receptor (AID 2283382). The method, boiled down:
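HeLa cells were dosed with test chemical and read 2 hours later for GFP-ERα/ERE-linked fluorescent protein induction by fluorescence microscopy. Gain-of-signal was fitted relative to DMSO baseline, quantified by high content image analysis.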
For `CCCCCCc1ccc(N)cc1`, the compound was called inactive.
Regarding `CCCCCCCCCC=CCC1CC(=O)OC1=O` (stereo not drawn), the compound was called inactive.
The AC50 is the concentration at which the activity in the assay is half-maximal. `CCCCCCCCCCCCOC(=O)c1cc(O)c(O)c(O)c1`: the AC50 was 84.1 µM (active).
Regarding `CN(Cc1cnc2nc(N)nc(N)c2n1)c1ccc(C(=O)N[C@@H](CCC(=O)O)C(=O)O)cc1`, the compound was called inactive.
Turning to `COc1cc([N+](=O)[O-])ccc1N`, the outcome was inactive.
Same read-out and setting: in the case of `CCCCc1ccc2ccccc2c1S(=O)(=O)O` it was “inactive”; in that of `NCc1cccc(CN)c1`, “inactive”.
For `NC(=NCCCCCCN=C(N)/N=C(\N)Nc1ccc(Cl)cc1)/N=C(\N)Nc1ccc(Cl)cc1`, the half-maximal activity concentration (AC50) was 28.6 µM (active).
Consider `C=CC(C)(CCC=C(C)C)OC(C)=O` (stereo not drawn), for which the call was inactive.
As for `CN(C)CCOC(c1ccccc1)c1ccccc1`, the outcome was inactive.
Same read-out and setting: to `N=C(N)c1ccc(OCCCCCOc2ccc(C(=N)N)cc2)cc1` belongs “inactive”.
Same read-out and setting: to `Cc1cc(C(=C2C=CC(=Nc3ccc(S(=O)(=O)O)cc3)C=C2)c2ccc(Nc3ccc(S(=O)(=O)O)cc3)cc2)cc(S(=O)(=O)O)c1N` belongs “inactive”.

A further assay addresses Bile acid receptor (Homo sapiens) (UniProt Q96RI1). In words: OT_FXR_FXRSRC1_0480: Odyssey Thera (OT) 8-hour HEK293T Protein-Complementation Assay for Farnesoid X receptor/SRC-1 Co-activator (AID 2283383). The method, boiled down: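 HEK293T cells expressing FXR and SRC-1 fused to reporter fragments were dosed with compound for 8 h; fluorescence from the reconstituted reporter marked co-activator recruitment. Gain of signal was fitted against the DMSO baseline.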
For the compound `CCCCCCc1ccc(N)cc1`, the AC50 is 17 µM (active).
As for `CCCCCCCCCC=CCC1CC(=O)OC1=O` (stereo not drawn), the outcome was inactive.
Same read-out and setting: in the case of `CN(Cc1cnc2nc(N)nc(N)c2n1)c1ccc(C(=O)N[C@@H](CCC(=O)O)C(=O)O)cc1` it was “inactive”.
Still for that read-out and setting: in the case of `COc1cc([N+](=O)[O-])ccc1N` it was “inactive”.
For `CCCCc1ccc2ccccc2c1S(=O)(=O)O`, the compound was called inactive.
Consider `C=CC(C)(CCC=C(C)C)OC(C)=O` (stereo not drawn), for which the AC50 was 76 µM (active).
Regarding `O=C(c1ccccc1)c1ccccc1`, the result was inactive.
Still for that read-out and setting: to `Cc1cc(C(=C2C=CC(=Nc3ccc(S(=O)(=O)O)cc3)C=C2)c2ccc(Nc3ccc(S(=O)(=O)O)cc3)cc2)cc(S(=O)(=O)O)c1N` belongs “inactive”.

The target of a further assay is Retinoic acid receptor RXR-alpha (Homo sapiens) (UniProt P19793). In words: OT_NURR1_NURR1RXRa_0480: Odyssey Thera (OT) 8-hour HEK293T Protein Complementation Assay for Nurr1/retinoid X receptor (RXR) (AID 2283385). The method, boiled down: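 HEK293T cells expressing Nurr1 and RXRα fused to reporter fragments were dosed with compound for 8 hours. Complex formation was read as fluorescence intensity and analysed as gain of signal against DMSO as baseline.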
Sequence of Retinoic acid receptor RXR-alpha (Homo sapiens) (P19793 whole entry, looked up, the tested form may be a part): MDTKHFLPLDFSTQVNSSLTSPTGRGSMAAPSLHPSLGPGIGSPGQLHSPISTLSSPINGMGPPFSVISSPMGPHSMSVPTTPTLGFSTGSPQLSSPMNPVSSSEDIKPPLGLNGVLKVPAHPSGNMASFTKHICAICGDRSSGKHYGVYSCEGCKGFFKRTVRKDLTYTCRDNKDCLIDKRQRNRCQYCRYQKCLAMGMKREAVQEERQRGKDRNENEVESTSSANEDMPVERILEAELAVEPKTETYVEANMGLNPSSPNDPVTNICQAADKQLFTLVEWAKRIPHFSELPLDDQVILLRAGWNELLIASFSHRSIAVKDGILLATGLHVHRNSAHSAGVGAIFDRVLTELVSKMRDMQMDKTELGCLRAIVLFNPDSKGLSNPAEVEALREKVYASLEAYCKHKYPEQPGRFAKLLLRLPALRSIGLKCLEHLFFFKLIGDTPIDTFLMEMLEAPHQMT
As for `CCCCCCc1ccc(N)cc1`, the call was inactive.
The same measure, in the same setting: to `O=C1OC2(c3ccccc31)c1cc(I)c(O)c(I)c1Oc1c2cc(I)c(O)c1I` belongs “inactive”; to `CCCCCCCCCC=CCC1CC(=O)OC1=O` (stereo not drawn), “inactive”.
Regarding `C[C@]12CC[C@@H]3c4ccc(O)cc4CC[C@H]3[C@@H]1C[C@@H](O)[C@@H]2O`, the compound was called inactive.
Same read-out and setting: to `CN(Cc1cnc2nc(N)nc(N)c2n1)c1ccc(C(=O)N[C@@H](CCC(=O)O)C(=O)O)cc1` belongs “inactive”; to `COc1cc([N+](=O)[O-])ccc1N`, “inactive”; to `C=CC(C)(CCC=C(C)C)OC(C)=O` (stereo not drawn), “inactive”.
`CN(C)CCOC(c1ccccc1)c1ccccc1`: the compound was called inactive.
Still for that read-out and setting: in the case of `N=C(N)c1ccc(OCCCCCOc2ccc(C(=N)N)cc2)cc1` it was “inactive”.
`O=C(c1ccccc1)c1ccccc1`: the call was inactive.

For another assay the target is unchanged. Put plainly: OT_NURR1_NURR1RXRa_1440: Odyssey Thera (OT) 24-hour HEK293T Protein Complementation Assay for Nurr1/retinoid X receptor (RXR) (AID 2283386). The method, boiled down: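 HEK293T cells were dosed with compound and read 24 h later by fluorescence intensity in a protein-fragment complementation format, where Nurr1–RXRα interaction reconstitutes a split reporter. Activity was fitted as gain of signal relative to DMSO baseline.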
`CCCCCCc1ccc(N)cc1`: the compound was called inactive.
On the same count and under the same terms, in the case of `C[C@]12CC[C@@H]3c4ccc(O)cc4CC[C@H]3[C@@H]1C[C@@H](O)[C@@H]2O` it was “inactive”; in that of `CN(Cc1cnc2nc(N)nc(N)c2n1)c1ccc(C(=O)N[C@@H](CCC(=O)O)C(=O)O)cc1`, “inactive”; in that of `COc1cc([N+](=O)[O-])ccc1N`, “inactive”.
Turning to `NCc1cccc(CN)c1`, the compound was called inactive.
With `CN(C)CCOC(c1ccccc1)c1ccccc1`, the AC50 is 6.73 µM (active) and the compound was classed as inactive.
On to `O=C(c1ccccc1)c1ccccc1`, for which the compound was classed as inactive.

Source of the values: PubChem BioAssay (EPA / NIEHS).
